From PubChem BioAssay (EPA / NIEHS)
Inconclusive results are not listed. The source holds several records for some structures; these can differ, active in one and inactive in another. Activity calls are given as the source filed them. Rule for the calls, unless noted: active = hit-call score of the fitted dose curve at least 0.9, where 1 is the maximum; inactive = score below 0.9.

Columns and labels:
[1] = ATG_GAL4_TRANS: Attagene TRANS-FACTORIAL HepG2 Assay for GAL4 (Internal Marker) (AID 2282976; active = hit-call score of the fitted dose curve at least 0.9, where 1 is the maximum); details: HepG2 Attagene TRANS GAL4 internal marker reporter
Procedure, shortened: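 RT-PCR/capillary electrophoresis readout of reporter mRNA. HepG2, transient MRTU transfection (GAL4-UAS reporters), 24 h compound exposure. Background-control endpoint, positive direction vs DMSO baseline.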

[2] = molecular target: Estrogen-related receptor gamma (Homo sapiens) (UniProt P62508); assay: ATG_ERRg_TRANS: Attagene TRANS-FACTORIAL HepG2 Assay for human Estrogen-Related Receptor gamma (ERRg) (AID 2282977; active = hit-call score of the fitted dose curve at least 0.9, where 1 is the maximum;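 note: hits increase reporter signal over DMSO so potencies reflect activators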); details: HepG2 Attagene TRANS reporter, ERRg transactivation
Procedure, shortened: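 Exogenous NR-Gal4 chimera activity measured as reporter transcript induction after 24 h in transiently transfected HepG2 cells. RNA reverse-transcribed, PCR-amplified, 6-FAM-labelled and resolved by capillary electrophoresis; increase over DMSO baseline.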

[3] = molecular target: Oxysterols receptor LXR-beta (Homo sapiens) (UniProt P55055); assay: ATG_LXRb_TRANS: Attagene TRANS-FACTORIAL HepG2 Assay for human Liver X Receptor beta (LXRb) (AID 2282981; active = hit-call score of the fitted dose curve at least 0.9, where 1 is the maximum); details: HepG2 Attagene TRANS GAL4-LXRb reporter, mRNA
Procedure, shortened: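 Multiplexed reporter assay, HepG2, 24 h dosing. Fluorescence of labelled RT-PCR products after capillary electrophoresis gives transcript level; positive fitting direction relative to DMSO.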

[4] = ATG_M_32_TRANS: Attagene TRANS-FACTORIAL HepG2 Assay for M32 Transcription Factor (Internal Marker) (AID 2282984; active = hit-call score of the fitted dose curve at least 0.9, where 1 is the maximum;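 note: transcript level of a background control reporter unit measured by RT-PCR and capillary electrophoresis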); details: HepG2 Attagene TRANS M32 internal marker reporter
Procedure, shortened: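 Internal-marker readout from a multiplexed transcription reporter panel. HepG2 cells were transfected with GAL4-UAS reporter units, treated 24 hours, and reporter transcript levels determined by fluorescence after RT-PCR and capillary separation.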

[5] = molecular target: Nuclear receptor subfamily 4 group A member 2 (Homo sapiens) (UniProt P43354); assay: ATG_NURR1_TRANS: Attagene TRANS-FACTORIAL HepG2 Assay for human Nuclear Receptor Related Protein 1 (NURR1) (AID 2282985; active = hit-call score of the fitted dose curve at least 0.9, where 1 is the maximum); details: HepG2 Attagene TRANS reporter, mRNA readout
Procedure, shortened: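 Endpoint: reporter mRNA increase relative to DMSO. HepG2 cells transfected with reporter units, treated 24 h; RNA processed by RT-PCR, labelling, HpaI digestion and capillary electrophoresis.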

[6] = molecular target: Transcriptional activator Myb (Homo sapiens) (UniProt P10242); assay: ATG_Myb_CIS: Attagene CIS-FACTORIAL HepG2 Assay for human Myeloblastosis (Myb) Proto-Oncogene Transcription Factor (AID 2282986); details: HepG2 Attagene CIS-FACTORIAL Myb reporter transcription; actives raise or lower the signal
Procedure, shortened: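 Multiplexed cis-reporter system in HepG2: transient transfection, 24 h treatment, mRNA readout by RT-PCR and capillary electrophoresis. Both increases and decreases are scored versus DMSO negative control.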

[7] = molecular target: Nuclear respiratory factor 1 (Homo sapiens) (UniProt Q16656); assay: ATG_NRF1_CIS: Attagene CIS-FACTORIAL HepG2 Assay for human Nuclear Respiratory Factor 1 (NRF1) Orphan Gene (AID 2282987); details: HepG2 NRF1 cis-element reporter, Attagene multiplex; actives raise or lower the signal
Procedure, shortened: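 Endogenous factor activity was captured via cis-element-driven reporter transcripts in HepG2 cells. Following 24 h chemical treatment, transcripts were quantified by RT-PCR and capillary electrophoresis.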

[8] = ATG_NFI_CIS: Attagene CIS-FACTORIAL HepG2 Assay for human Nuclear Factor I (NFI) (AID 2282989); details: HepG2 cis-regulatory reporter, NFI response element transcription; actives raise or lower the signal
Procedure, shortened: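 Cells: human liver HepG2, transiently transfected with promoter-regulated reporter transcription units. Exposure 24 h. Detection: fluorescent RT-PCR products separated by capillary electrophoresis, normalised to DMSO negative control.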

[9] = molecular target: Myc proto-oncogene protein (Homo sapiens) (UniProt P01106); assay: ATG_Myc_CIS: Attagene CIS-FACTORIAL HepG2 Assay for human Myelocytomatosis (Myc) Proto-Oncogene Transcription Factor (AID 2282990); details: HepG2, Attagene cis-reporter transcription factor activity; actives raise or lower the signal
Procedure, shortened: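 Transiently transfected HepG2 cells bearing cis-promoter reporter units for endogenous transcription factors; 24 h exposure. Reporter mRNA measured by RT-PCR, 6-FAM primer extension, HpaI cut and capillary electrophoresis; bidirectional fit relative to DMSO.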

[10] = ATG_NF_kB_CIS: Attagene CIS-FACTORIAL HepG2 Assay for human Nuclear Factor Kappa B (NF-kB) (AID 2282991); details: HepG2 Attagene cis-factorial NF-kB reporter mRNA; actives raise or lower the signal
Procedure, shortened: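 After 24 h compound incubation, transfected HepG2 cells yield total RNA; reporter cDNA is PCR-amplified, end-labelled with 6-FAM, HpaI-digested and analysed on a genetic analyser. Endogenous factor activity, DMSO-referenced bidirectional fit.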

[11] = ATG_NRF2_ARE_CIS: Attagene CIS-FACTORIAL HepG2 Assay for human Nuclear Factor Erythroid 2 Related Factor 2 (NFR2) response to Antioxidant Response Elements (ARE) (AID 2282992); details: HepG2 Attagene ARE/NRF2 reporter, transcription factor activity; actives raise or lower the signal;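 for AC50: reporter mRNA level measured by RT-PCR and capillary electrophoresis fluorescence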
Procedure, shortened: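 Endogenous transcription factor activity in human liver HepG2 cells is tracked via a cis-element-driven reporter within a multiplexed set. mRNA induction is read by RT-PCR and capillary electrophoresis after 24 h, with DMSO as baseline.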

[12] = ATG_Oct_MLP_CIS: Attagene CIS-FACTORIAL HepG2 Assay for human Octamer-Binding Transcription Factor (Oct) (AID 2282993); details: HepG2 Attagene cis-factorial Oct reporter, mRNA; actives raise or lower the signal
Procedure, shortened: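 HepG2, transient MRTU transfection, cis promoter elements; 24 h dosing; RT-PCR/CE fluorescence read-out of reporter mRNA; fit both directions vs DMSO.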

[13] = molecular target: Cellular tumor antigen p53 (Homo sapiens) (UniProt P04637); assay: ATG_p53_CIS: Attagene CIS-FACTORIAL HepG2 Assay for human p53 Transcription Factor (AID 2282994); details: HepG2 p53 cis-element reporter, Attagene mRNA; actives raise or lower the signal
Procedure, shortened: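 Steps: transfect HepG2 with multiplexed cis reporter constructs; dose chemicals 24 h; extract RNA, reverse-transcribe, PCR-amplify reporter sequences; FAM-label, HpaI-digest, resolve fragments by CE. Activity fitted both directions relative to DMSO.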

[14] = BSK_3C_uPAR: BioMAP Diversity Plus: 3C Assay for Urokinase-type plasminogen activator receptor (uPAR) Biomarker Activity (AID 2282998); details: BioMAP 3C HUVEC, uPAR biomarker ELISA; actives raise or lower the signal
Procedure, shortened: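 A multiplexed primary-cell system built on human umbilical vein endothelium was used, with chemical present for 24 h before reading. Cell-surface uPAR was detected by ELISA; signal change in either direction counted against DMSO.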

[15] = molecular target: Glucocorticoid receptor (Homo sapiens) (UniProt P04150); assay: ATG_GR_TRANS: Attagene TRANS-FACTORIAL HepG2 Assay for human Glucocorticoid Receptor (GR) (AID 2282978; active = hit-call score of the fitted dose curve at least 0.9, where 1 is the maximum;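 note: activators score as hits since higher reporter transcript over DMSO is fitted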); details: HepG2 Attagene TRANS GR reporter, mRNA transcription
Procedure, shortened: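 HepG2 transient transfection, multiple reporter units, GAL4-UAS under NR-GAL4 chimera control. 24 h treatment. Reporter mRNA by RT-PCR/CE fluorescence, DMSO as negative control.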

[16] = molecular target: Bile acid receptor (Homo sapiens) (UniProt Q96RI1); assay: ATG_FXR_TRANS: Attagene TRANS-FACTORIAL HepG2 Assay for Farnesoid X Receptor (FXR) (AID 2282979; active = hit-call score of the fitted dose curve at least 0.9, where 1 is the maximum;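 note: hits raise reporter mRNA above DMSO so AC50 marks FXR activation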); details: HepG2 Attagene TRANS FXR-GAL4 reporter transcription
Procedure, shortened: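 Read-out: fluorescent reporter transcripts quantified by capillary electrophoresis after RT-PCR of total RNA. Source cells were HepG2 transiently carrying chimeric NR-GAL4 plus GAL4-UAS reporter units, dosed 24 h. Activity fitted upward relative to DMSO baseline.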

[17] = molecular target: Oxysterols receptor LXR-alpha (Homo sapiens) (UniProt Q13133); assay: ATG_LXRa_TRANS: Attagene TRANS-FACTORIAL HepG2 Assay for human Liver X Receptor alpha (LXRa) (AID 2282980; active = hit-call score of the fitted dose curve at least 0.9, where 1 is the maximum); details: HepG2 Attagene TRANS reporter, LXRa transactivation
Procedure, shortened: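 Read-out: reporter transcript levels by RT-PCR plus capillary electrophoresis, fluorescence intensity. Transiently transfected HepG2, exogenous NR-GAL4 chimera, GAL4-UAS reporters; 24 h compound exposure. Activity = increase over DMSO negative control.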

[18] = molecular target: Hepatocyte nuclear factor 4-alpha (Homo sapiens) (UniProt P41235); assay: ATG_HNF4a_TRANS: Attagene TRANS-FACTORIAL HepG2 Assay for human Hepatocyte Nuclear Factor 4 alpha (HNF4a) (AID 2282982; active = hit-call score of the fitted dose curve at least 0.9, where 1 is the maximum); details: HepG2 HNF4a transactivation reporter, mRNA readout
Procedure, shortened: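 Endpoint reflects transcriptional activation of a GAL4-UAS reporter by an HNF4a-GAL4 chimera in transfected HepG2 cells, 24 h post-dosing. Fluorescence from RT-PCR products separated by capillary electrophoresis; DMSO baseline.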

[19] = ATG_M_06_TRANS: Attagene TRANS-FACTORIAL HepG2 Assay for M06 Transcription Factor (Internal Marker) (AID 2282983; active = hit-call score of the fitted dose curve at least 0.9, where 1 is the maximum); details: HepG2 Attagene TRANS M06 internal marker reporter
Procedure, shortened: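 Read-out: fluorescent reporter cDNA fragments resolved by capillary electrophoresis after RT-PCR and HpaI cut. Source cells were HepG2 carrying transfected multi-reporter GAL4 constructs, dosed 24 h. Increase over DMSO control analysed.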

[20] = BSK_3C_TissueFactor: BioMAP Diversity Plus: 3C Assay for Tissue Factor Biomarker Activity (AID 2282997); details: BioMAP 3C HUVEC, tissue factor biomarker readout; actives raise or lower the signal
Procedure, shortened: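 HUVEC, 3C system, 24 h post-dose; Tissue Factor by ELISA; bidirectional fit vs DMSO baseline.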

Measured: AC50

Chain of Oxysterols receptor LXR-alpha (Homo sapiens) (Q13133 whole entry, looked up, the tested form may be a part): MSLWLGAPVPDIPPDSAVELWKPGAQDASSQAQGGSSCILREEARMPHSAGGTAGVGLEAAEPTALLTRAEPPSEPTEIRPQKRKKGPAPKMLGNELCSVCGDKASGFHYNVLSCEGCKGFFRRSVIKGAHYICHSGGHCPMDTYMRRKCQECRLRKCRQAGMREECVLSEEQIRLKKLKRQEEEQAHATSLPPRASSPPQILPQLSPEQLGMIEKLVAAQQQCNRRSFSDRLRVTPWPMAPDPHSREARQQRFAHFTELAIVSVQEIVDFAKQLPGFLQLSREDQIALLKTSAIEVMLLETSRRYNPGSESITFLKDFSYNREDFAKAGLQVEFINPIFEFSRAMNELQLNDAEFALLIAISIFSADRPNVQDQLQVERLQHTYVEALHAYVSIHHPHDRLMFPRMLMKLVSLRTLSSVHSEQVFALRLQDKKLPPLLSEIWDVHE
Chain of Estrogen-related receptor gamma (Homo sapiens) (P62508 whole entry, looked up, the tested form may be a part): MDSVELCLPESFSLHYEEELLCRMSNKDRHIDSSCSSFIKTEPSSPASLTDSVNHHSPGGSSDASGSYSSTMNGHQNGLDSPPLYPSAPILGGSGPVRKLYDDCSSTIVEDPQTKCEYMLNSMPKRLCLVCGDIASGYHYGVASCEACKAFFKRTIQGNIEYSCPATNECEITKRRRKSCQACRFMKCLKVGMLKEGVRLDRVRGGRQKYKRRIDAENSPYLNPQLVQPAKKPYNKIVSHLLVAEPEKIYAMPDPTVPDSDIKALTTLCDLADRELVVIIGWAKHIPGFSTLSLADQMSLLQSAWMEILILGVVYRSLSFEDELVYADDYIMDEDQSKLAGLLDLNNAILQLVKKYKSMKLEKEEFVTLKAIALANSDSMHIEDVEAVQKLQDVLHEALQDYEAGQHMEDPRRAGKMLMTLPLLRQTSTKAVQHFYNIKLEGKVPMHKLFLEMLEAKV
Chain of Nuclear respiratory factor 1 (Homo sapiens) (Q16656 whole entry, looked up): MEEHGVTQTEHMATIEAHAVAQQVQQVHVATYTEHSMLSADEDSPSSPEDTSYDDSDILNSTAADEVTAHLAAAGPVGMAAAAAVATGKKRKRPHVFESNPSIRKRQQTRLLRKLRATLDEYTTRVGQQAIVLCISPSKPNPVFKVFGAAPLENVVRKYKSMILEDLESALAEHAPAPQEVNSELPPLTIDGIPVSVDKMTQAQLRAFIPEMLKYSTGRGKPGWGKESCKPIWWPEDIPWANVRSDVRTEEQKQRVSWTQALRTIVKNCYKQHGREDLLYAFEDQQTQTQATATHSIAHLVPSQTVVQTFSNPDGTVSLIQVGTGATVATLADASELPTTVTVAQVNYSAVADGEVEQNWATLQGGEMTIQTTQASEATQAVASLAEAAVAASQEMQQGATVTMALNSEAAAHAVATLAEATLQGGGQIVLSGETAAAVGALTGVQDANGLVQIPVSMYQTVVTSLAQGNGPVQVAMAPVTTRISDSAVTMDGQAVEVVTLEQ
Chain of Hepatocyte nuclear factor 4-alpha (Homo sapiens) (P41235 whole entry, looked up, the tested form may be a part): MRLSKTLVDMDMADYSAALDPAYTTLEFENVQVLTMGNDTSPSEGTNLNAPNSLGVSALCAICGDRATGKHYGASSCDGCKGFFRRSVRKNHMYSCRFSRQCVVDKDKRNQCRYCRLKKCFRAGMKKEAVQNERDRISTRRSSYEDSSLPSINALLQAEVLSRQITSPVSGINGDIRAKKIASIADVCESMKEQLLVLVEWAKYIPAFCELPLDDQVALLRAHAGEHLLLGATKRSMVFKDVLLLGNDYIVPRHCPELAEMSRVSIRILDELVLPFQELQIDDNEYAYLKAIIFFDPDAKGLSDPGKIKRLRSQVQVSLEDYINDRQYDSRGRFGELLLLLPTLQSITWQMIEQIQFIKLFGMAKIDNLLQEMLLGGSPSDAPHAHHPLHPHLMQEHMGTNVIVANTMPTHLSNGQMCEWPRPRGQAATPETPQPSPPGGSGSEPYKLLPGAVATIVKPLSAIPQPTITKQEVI
Chain of Cellular tumor antigen p53 (Homo sapiens) (P04637 whole entry, looked up, the tested form may be a part): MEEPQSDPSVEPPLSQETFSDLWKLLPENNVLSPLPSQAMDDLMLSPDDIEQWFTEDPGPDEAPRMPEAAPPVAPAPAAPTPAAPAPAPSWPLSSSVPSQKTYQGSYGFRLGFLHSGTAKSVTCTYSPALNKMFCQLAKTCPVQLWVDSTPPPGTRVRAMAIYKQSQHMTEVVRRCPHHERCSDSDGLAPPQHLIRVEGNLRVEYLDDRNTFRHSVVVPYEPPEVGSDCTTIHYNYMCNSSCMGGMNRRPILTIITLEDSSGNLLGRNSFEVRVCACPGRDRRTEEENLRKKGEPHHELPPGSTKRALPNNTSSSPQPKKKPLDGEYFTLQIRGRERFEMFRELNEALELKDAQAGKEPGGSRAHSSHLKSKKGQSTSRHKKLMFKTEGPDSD
Chain of Bile acid receptor (Homo sapiens) (Q96RI1 whole entry, looked up, the tested form may be a part): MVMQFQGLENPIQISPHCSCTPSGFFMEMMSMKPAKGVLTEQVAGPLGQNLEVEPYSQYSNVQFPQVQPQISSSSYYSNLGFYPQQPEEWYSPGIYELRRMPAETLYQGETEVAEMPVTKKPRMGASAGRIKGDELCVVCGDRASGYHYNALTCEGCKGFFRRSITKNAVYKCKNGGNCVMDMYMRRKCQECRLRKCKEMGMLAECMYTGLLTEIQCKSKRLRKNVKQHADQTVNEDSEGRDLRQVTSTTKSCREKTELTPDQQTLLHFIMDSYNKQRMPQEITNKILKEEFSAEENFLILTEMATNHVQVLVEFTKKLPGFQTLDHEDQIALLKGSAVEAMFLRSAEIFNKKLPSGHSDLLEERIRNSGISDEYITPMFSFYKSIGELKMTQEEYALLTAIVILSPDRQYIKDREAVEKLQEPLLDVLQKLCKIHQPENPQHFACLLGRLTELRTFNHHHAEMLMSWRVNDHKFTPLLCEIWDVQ
Chain of Glucocorticoid receptor (Homo sapiens) (P04150 whole entry, looked up, the tested form may be a part): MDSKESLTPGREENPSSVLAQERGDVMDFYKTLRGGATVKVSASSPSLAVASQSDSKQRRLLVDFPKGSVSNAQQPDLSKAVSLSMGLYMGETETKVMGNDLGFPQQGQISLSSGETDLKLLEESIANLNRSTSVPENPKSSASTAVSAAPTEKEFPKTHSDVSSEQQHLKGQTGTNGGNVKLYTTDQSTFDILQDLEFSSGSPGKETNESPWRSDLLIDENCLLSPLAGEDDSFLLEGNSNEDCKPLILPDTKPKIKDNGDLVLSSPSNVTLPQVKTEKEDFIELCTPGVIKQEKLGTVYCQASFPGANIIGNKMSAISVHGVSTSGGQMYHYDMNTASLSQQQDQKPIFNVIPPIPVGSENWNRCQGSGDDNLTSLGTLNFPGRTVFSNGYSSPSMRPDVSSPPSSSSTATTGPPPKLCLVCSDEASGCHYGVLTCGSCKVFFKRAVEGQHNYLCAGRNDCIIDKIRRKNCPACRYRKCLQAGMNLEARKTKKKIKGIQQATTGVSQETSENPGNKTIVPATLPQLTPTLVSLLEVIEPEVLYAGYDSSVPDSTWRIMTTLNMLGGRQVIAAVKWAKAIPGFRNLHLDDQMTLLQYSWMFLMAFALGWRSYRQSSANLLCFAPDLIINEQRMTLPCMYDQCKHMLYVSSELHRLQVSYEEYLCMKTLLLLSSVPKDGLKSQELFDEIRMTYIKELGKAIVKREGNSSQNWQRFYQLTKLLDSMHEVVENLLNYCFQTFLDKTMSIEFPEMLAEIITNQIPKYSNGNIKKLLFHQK
Chain of Nuclear receptor subfamily 4 group A member 2 (Homo sapiens) (P43354 whole entry, looked up): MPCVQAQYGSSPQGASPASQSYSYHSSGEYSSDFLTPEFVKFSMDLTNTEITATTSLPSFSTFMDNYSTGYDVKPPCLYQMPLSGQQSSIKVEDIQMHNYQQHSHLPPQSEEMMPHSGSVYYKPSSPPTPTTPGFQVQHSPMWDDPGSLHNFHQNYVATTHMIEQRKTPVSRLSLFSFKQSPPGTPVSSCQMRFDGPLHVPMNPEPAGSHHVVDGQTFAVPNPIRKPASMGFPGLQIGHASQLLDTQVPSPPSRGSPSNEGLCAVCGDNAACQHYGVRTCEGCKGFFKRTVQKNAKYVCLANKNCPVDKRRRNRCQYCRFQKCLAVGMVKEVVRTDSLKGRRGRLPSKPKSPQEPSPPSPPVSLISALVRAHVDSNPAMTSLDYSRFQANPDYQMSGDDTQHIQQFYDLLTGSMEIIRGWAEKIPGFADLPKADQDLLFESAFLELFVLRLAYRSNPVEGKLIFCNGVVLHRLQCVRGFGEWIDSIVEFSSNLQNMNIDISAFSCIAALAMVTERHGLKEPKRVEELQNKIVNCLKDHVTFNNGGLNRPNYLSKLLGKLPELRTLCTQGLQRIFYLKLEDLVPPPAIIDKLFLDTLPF
Chain of Transcriptional activator Myb (Homo sapiens) (P10242 whole entry, looked up): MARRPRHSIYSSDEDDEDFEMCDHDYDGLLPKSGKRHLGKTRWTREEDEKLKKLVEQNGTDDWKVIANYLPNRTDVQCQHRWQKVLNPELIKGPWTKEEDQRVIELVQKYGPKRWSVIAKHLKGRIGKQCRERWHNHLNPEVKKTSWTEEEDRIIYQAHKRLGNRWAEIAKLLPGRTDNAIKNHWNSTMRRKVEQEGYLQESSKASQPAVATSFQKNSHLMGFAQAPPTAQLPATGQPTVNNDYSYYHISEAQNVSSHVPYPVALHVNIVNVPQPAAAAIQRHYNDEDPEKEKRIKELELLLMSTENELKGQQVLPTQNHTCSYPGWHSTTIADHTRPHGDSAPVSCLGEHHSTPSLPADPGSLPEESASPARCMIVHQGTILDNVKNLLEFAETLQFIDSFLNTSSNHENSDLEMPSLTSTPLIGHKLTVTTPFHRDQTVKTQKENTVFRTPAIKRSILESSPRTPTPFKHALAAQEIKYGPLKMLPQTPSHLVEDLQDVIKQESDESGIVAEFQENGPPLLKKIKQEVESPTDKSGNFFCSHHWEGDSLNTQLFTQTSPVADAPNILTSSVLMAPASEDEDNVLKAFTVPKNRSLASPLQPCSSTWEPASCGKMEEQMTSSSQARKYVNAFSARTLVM

CCOCN(C(=O)CCl)c1c(C)cccc1CC
active: [11] 1.21 µM
not listed: [15] | [16] | [17] | [18] | [19] | [20]
inactive: all other assays above

CCC(C)(NC(=O)c1cc(Cl)c(C)c(Cl)c1)C(=O)CCl (stereo not drawn)
active: [11] 1.64 µM | [14] 14.4 µM
not listed: [1] | [20]
inactive: all other assays above

COC(=O)c1ccccc1CS(=O)(=O)NC(=O)Nc1nc(OC)cc(OC)n1
inactive: [1] | [2] | [15] | [16] | [17] | [3] | [18] | [19] | [4] | [5] | [6] | [7] | [8] | [9] | [10] | [11] | [12] | [13] | [20] | [14]
active: [11] 24.2 µM
